test system: LXRb homodimer (NR concentration 270 nM); assay: PBM binding z-score (relative to random genomic background probes); higher = stronger binding; sequences stand for … in GC…GCGATTGACAGCGTAGAATGAAGG
Method in brief: (§1)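 Random background probes are the reference for binding z-scores. These scores derive from regression-normalized fluorescence on custom Agilent 4×180K protein-binding microarrays incubated 1 h with ligand-free nuclear receptor dimers. Binding was detected with antibodies against each partner (one per run).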

Sequence	PBM binding z-score
CCTAGTTGGTCAGGAGGTCACACTCCGGATATGA	0.86
ACTATTAGATGACTTAGGGCAACCGATACGACGC	1.14
CGAACTAGGTCATTGACAGGACAGTGAGTAGTAA	-0.291
GGAACGAGGGCATTCGAGGTGATAGCATGGCGAT	-0.578
GCGACTGGGGCATCAGCAGGTTACCAGAACTTAA	-1.13
CCTAGCAGGCCAACCTGGGTCACTCAAGGCTTGA	-1.09
TGAATGAGGTCATAAGATCAGGGAACGTTGCAAA	1.39
GATACATGGTCAAGGCCAGAGTACGCGTATTGAT	-0.821
CGTGCAAGGTCAGCAGGTCAGTGAAAGCGACGTG	-0.32
TTACCAAGGTGAGCTGAGGTCATTGATCCAACTC	-0.78
CAAACCAGGTCACCGGAAGGTCAAAGTCCGCATG	1.71
ACAAGCAGGCCAAGTTTGGGTCACTCAAACAAAG	-0.924
TCTTGTAGATCAATAGAGGTCAAGAAAGTGCGCT	1.1
ACTCGGAGGACAAAGGTTAGAGCTACGCCAGTGA	-0.716
CAAACTAGGTCACCGGAAGGTCCAAGTCCGCATG	0.547
GCGACTGGGGCATGAGCAGGTTACCATAACTTAA	-1.12
ATCTCTAGGTAAAGATAGTTCAGTGCATGCAAAT	0.443
TAGCATAGGTCATTCAGGGGCCAGTATAGAAAGC	1.73
ATCGAAAGGTGGTGAGGTGAGTATACAGAAAGGC	0.161
CCTACTGGGCCATTCAGCGGTCATTGATCATATG	-0.516

Sequence	PBM binding z-score
CTCGAAAGGTCGGTTGAGGAGAGTATACGGATAA	0.0344
TCAGACAGGTGAAGGTAACTCACGTACGCAGTCG	-0.343
TCTCGTAGATCAATAGAGGTTAAGAAAGTGCGCT	-0.598
ACCGAAAGGTCGAGGTGAGTATAGAGAAAGGGAA	0.235
TTACCAAGGTGATAGGTCGTTGATGCACGCCTTG	-0.482
TCTATTAGTTGATTTGGGCAACCGAAACAGCGGA	1.2
CAAACTAGGTCATGAGGTCAAAGTCCGCTTCCCG	1.82
CGTCCAAGGCCAAGGTCAGTGAAAGAGACTCGAA	-0.878
ATCTCTAGGTAAAAGTTCAGCGAATCCCGAGGAT	0.982
ATACCAAGGTGATCGTGAGATCGTTGATACTAAC	-0.2
CCTACTGGGCCACGAAAGGTCTTTGATTCAGTGA	-1.08
GCTAGTAGTTGAAAGGGCAACCGAATGATTCTCG	-0.496
AGTAGCAGGCCAAGTTTGGGTCACTCAAACAAAG	-0.802
CCGACTGGGGCAAAGGTTACCAGACTCAGTACGA	-1.21
ATCTCAAGGTAAAAGTTCAGTGAATCCCGAGGAT	0.539
CCTACTGGGCCACGAAAGGTTATTGATTCAGTGA	-0.501
ACTTACGCGTCAACGAGGTTATAGCACGCGTATA	0.0457
TCTTGTAGATCAAAGGTTAACAAAGCCGAAGCCT	0.107
TCTTGTAGATCAACAGGAGGTTAGGAAAGATCGA	-0.324
TCTATTTGTTGAAGGGCAACCGACGAGTCCGTTT	1.45

test system: PPARa:RXRa (NR concentration 270 nM, RXRa partner concentration 90 nM); assay: as above
Method in brief: as §1

Sequence	PBM binding z-score
CCTAGTTGGTCAGGAGGTCACACTCCGGATATGA	3.98
ACTATTAGATGACTTAGGGCAACCGATACGACGC	0.0577
CGAACTAGGTCATTGACAGGACAGTGAGTAGTAA	4.8
GGAACGAGGGCATTCGAGGTGATAGCATGGCGAT	2
GCGACTGGGGCATCAGCAGGTTACCAGAACTTAA	1.04
CCTAGCAGGCCAACCTGGGTCACTCAAGGCTTGA	2.05
TGAATGAGGTCATAAGATCAGGGAACGTTGCAAA	5.96
GATACATGGTCAAGGCCAGAGTACGCGTATTGAT	-0.215
CGTGCAAGGTCAGCAGGTCAGTGAAAGCGACGTG	5.48
TTACCAAGGTGAGCTGAGGTCATTGATCCAACTC	3.78
CAAACCAGGTCACCGGAAGGTCAAAGTCCGCATG	6.08
ACAAGCAGGCCAAGTTTGGGTCACTCAAACAAAG	1.51
TCTTGTAGATCAATAGAGGTCAAGAAAGTGCGCT	4.19
ACTCGGAGGACAAAGGTTAGAGCTACGCCAGTGA	2.93
CAAACTAGGTCACCGGAAGGTCCAAGTCCGCATG	5.28
GCGACTGGGGCATGAGCAGGTTACCATAACTTAA	1.1
ATCTCTAGGTAAAGATAGTTCAGTGCATGCAAAT	0.697
TAGCATAGGTCATTCAGGGGCCAGTATAGAAAGC	5.15
ATCGAAAGGTGGTGAGGTGAGTATACAGAAAGGC	0.744
CCTACTGGGCCATTCAGCGGTCATTGATCATATG	0.727

Sequence	PBM binding z-score
CTCGAAAGGTCGGTTGAGGAGAGTATACGGATAA	2.25
TCAGACAGGTGAAGGTAACTCACGTACGCAGTCG	1.2
TCTCGTAGATCAATAGAGGTTAAGAAAGTGCGCT	1.62
ACCGAAAGGTCGAGGTGAGTATAGAGAAAGGGAA	4.71
TTACCAAGGTGATAGGTCGTTGATGCACGCCTTG	2.84
TCTATTAGTTGATTTGGGCAACCGAAACAGCGGA	0.657
CAAACTAGGTCATGAGGTCAAAGTCCGCTTCCCG	6.48
CGTCCAAGGCCAAGGTCAGTGAAAGAGACTCGAA	2.04
ATCTCTAGGTAAAAGTTCAGCGAATCCCGAGGAT	4.39
ATACCAAGGTGATCGTGAGATCGTTGATACTAAC	0.129
CCTACTGGGCCACGAAAGGTCTTTGATTCAGTGA	1.31
GCTAGTAGTTGAAAGGGCAACCGAATGATTCTCG	2.52
AGTAGCAGGCCAAGTTTGGGTCACTCAAACAAAG	1.47
CCGACTGGGGCAAAGGTTACCAGACTCAGTACGA	5.91
ATCTCAAGGTAAAAGTTCAGTGAATCCCGAGGAT	3.08
CCTACTGGGCCACGAAAGGTTATTGATTCAGTGA	2.58
ACTTACGCGTCAACGAGGTTATAGCACGCGTATA	1.35
TCTTGTAGATCAAAGGTTAACAAAGCCGAAGCCT	4.9
TCTTGTAGATCAACAGGAGGTTAGGAAAGATCGA	0.641
TCTATTTGTTGAAGGGCAACCGACGAGTCCGTTT	0.93
